Experimental data as given in PubChem BioAssay AID504423 (Broad Institute, 2011).
Screen size: about 340,000 compounds; about 260 (0.076%) were called active. The sample holds actives, similar compounds and a random draw of the others, so the mix is not that of the screen. Unmarked numbers belong to inactive results.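 How the source made its calls: active means highest replicate inhibition at or above 60% at 9 µM, even if other replicates fall short; inactive means all replicates below 60% inhibition.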

These molecules were tested on Kaposi's sarcoma herpesvirus LANA C-terminal domain (residues 932-1162) DNA binding (assay: blockers of LANA C-terminal domain DNA interaction – biochemical, fluorescence polarization, FAM-LBS DNA, MBP-C-LANA, single point, primary screen (AID 504423;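 further: 0% = neutral control wells and 100% = 4 µM acridine orange control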)). Conditions: at 9 µM, hits give high values.

| SMILES | inhibition |
| --- | --- |
| Cc1nn(C)cc1N1C(=O)c2cccc3c(N)ccc(c23)C1=O | 73% (active) |
| C=CCNc1nc(Nc2ccc(Cl)cc2)nc(OC)n1 | -0.456% |
| CCOC(=O)CC(NC(=O)C1c2ccccc2Oc2ccccc21)c1ccc(C)cc1 (configuration not stated) | 1.2% |
| CC(Oc1cccc(Cl)c1)C(=O)NC1CC(C)(C)NC(C)(C)C1 (configuration not stated) | -1.58% |
| CCOC(=O)C1=C(O)/C(=C/c2cc(C)n(-c3ccccc3)c2C)N=C1C | 73.6% (active) |
| CCCn1c(N)c(C(=O)CSc2nnc(-c3cccnc3)n2-c2ccc(C)cc2C)c(=O)[nH]c1=O | 0.224% |
| CCC(C)(C)c1ccc(OCC(=O)N(C)C)c(C(C)(C)CC)c1 | 1.97% |
| Cc1ccc(S(=O)(=O)n2oc(=O)c(C3CCCCC3)c2N)cc1 | -3.57% |
| O=S(=O)(c1ccc(-c2ccccc2)cc1)N1CCCC1 | 1.28% |
| Cc1cc(C)n2nc(C(=O)OCC(=O)N(C)CC(=O)Nc3ccc(F)cc3)nc2n1 | 0.686% |
| CCN(Cc1ccccc1)C(=O)Cc1ccc(OC)c(S(=O)(=O)N2CCOCC2)c1 | -0.86% |
| CCOC(=O)C(C)N(c1ccccc1Cl)S(C)(=O)=O (configuration not stated) | 1.82% |
| CN(C)/C=C(/C(=O)c1ccccc1Cl)S(C)(=O)=O | 0.122% |
| C(=N/N1CCN(c2ccccc2)CC1)/c1cccs1 | -0.282% |
| Cc1cc(C)nc(NNC2=CC(=O)CC(C)(C)C2)n1 | 2.32% |
| Cc1cc(Br)ccc1NC(=O)CN(C)C(=O)CN1C(=O)NC2(CCCC2)C1=O | 0.321% |
| CC1CCN(C(=O)c2ccccc2NC(=O)Cc2ccccc2)CC1 | 2.17% |
| Cc1cc(/C=N/NC(=O)CC2(C)OCCO2)c(C)n1-c1ccc(Cl)c(Cl)c1 | 0.73% |
| Cc1ccc(NC(=O)Cn2cccc2C2=NC(c3ccccc3)CO2)c(C)c1 (configuration not stated) | 0.882% |

| SMILES | inhibition |
| --- | --- |
| Cc1c(C=O)n(C)n(-c2ccccc2)c1=O | 0.314% |
| Cc1cc(/C=N/Nc2ccc([N+](=O)[O-])cn2)c(C)n1-c1cccc(C(=O)O)c1 | 64.5% (active) |
| COc1ccc(C2CC(=O)Oc3ccc(C(C)(C)C)cc32)cc1 (configuration not stated) | -0.823% |
| O=C1COc2ccc(C(=O)COC(=O)c3cccnc3Cl)cc2N1 | 4.34% |
| COc1cc(CN2CCN(Cc3ccc(C)cc3)CC2)c([N+](=O)[O-])cc1OC | -0.737% |
| Cn1cc(S(=O)(=O)N2CCC(Cc3ccccc3)CC2)c(=O)n(C)c1=O | 1.59% |
| Oc1c(Cl)cc(Cl)c(Cl)c1Cc1c(O)c(Cl)cc(Cl)c1Cl | -0.191% |
| CCN1C[C@@H]2[C@@H]3C(=O)N(C)C(=O)[C@@H]3[C@](C)(C1=O)N2C(=O)c1ccccc1 | -2.13% |
| COCc1ccc(CN2CCC(Oc3ccc(C(=O)NCc4ccccn4)cc3)CC2)o1 | -1.54% |
| COc1ccc(C2C(C#N)=C(N)Oc3cc(N)ccc32)cc1OC (configuration not stated) | -0.0442% |
| Cc1ccc(S(=O)(=O)/N=C(\N)c2ccc(F)cc2)cc1 | -0.0435% |
| Cc1cc(C)c(NC(=O)CN2CCCCCC2)c(C)c1 | 1.26% |
| OCCC1CN(Cc2ccc3nsnc3c2)CCN1C1CCCC1 (configuration not stated) | -1.26% |
| COc1cccc(CNC(=O)C2CCCN(c3ncnc4c3nc3n4CCCCC3)C2)c1 (configuration not stated) | 0.109% |
| Nc1ccc2nc3c(=O)[nH]c(=S)[nH]c3nc2c1 | 81% (active) |
| O=C(CN1CCN(c2ncccn2)CC1)Nc1ccccc1C(F)(F)F | -0.265% |
| CCOc1ccc(CN2CCC(n3nccc3NC(=O)C3CC3)CC2)cc1CO | 1.61% |
| C=CCN(Cc1nc(-c2cc(OC)c3c(c2)OCO3)oc1C)C1CCS(=O)(=O)C1 (configuration not stated) | -0.881% |
| CC12CCC(C(=O)N(CCC#N)CCC#N)(CC1=O)C2(C)C (configuration not stated) | 0.103% |

| SMILES | inhibition |
| --- | --- |
| Cc1c(N=Nc2ccc(N(C)C)cc2)c(=O)n(-c2ccccc2)n1C | -5.21% |
| O=c1[nH]nc(SCCS(=O)(=O)c2ccc(F)cc2)n1-c1ccccc1C(F)(F)F | -0.936% |
| C[C@H](CO)N1C[C@H](C)[C@H](CN(C)C(=O)Nc2ccc(C(F)(F)F)cc2)Oc2c(NC(=O)c3ccncc3)cccc2C1=O | -3.26% |
| COc1cccc(N2CC(NS(=O)(=O)c3ccc(Cl)cc3)CC2=O)c1 (configuration not stated) | -1.06% |
| COc1cccc(Cn2cnc3c([N+](=O)[O-])c(C)c(C)cc32)c1 | -1.77% |
| Cn1c(N2CCOCC2)c(C=O)c2ccccc21 | 0.207% |
| CCOc1ccc(NC(=O)c2cccc3c2C(=O)N(CC2CCCO2)C3)cc1 (configuration not stated) | -0.819% |
| CC(NC(=O)CN(C)S(=O)(=O)c1ccc(F)cc1)C1CC2CCC1C2 (configuration not stated) | -0.793% |
| CSc1ccc(S(=O)(=O)NCC(=O)OCC(=O)NC2(C#N)CCCCC2)cc1[N+](=O)[O-] | -0.312% |
| Oc1ccc(-c2nc3ccccc3nc2-c2ccc(O)cc2O)c(O)c1 | 2.95% |
| Clc1ccc(-c2nnc(-c3ccccc3)nc2N2CCSCC2)cc1 | -0.189% |
| C=CC1=C(C(=O)O)N2C(=O)[C@@H](NC(=O)/C(=N/OCC(=O)O)c3csc(N)n3)[C@H]2SC1 | 95.4% (active) |
| CCCn1nc(NC(=O)C(C)C)c2cc3cc(OC)ccc3nc21 | -1.15% |
| CCCCCNC(=O)C1c2ccccc2Oc2ccccc21 | -0.323% |
| CC(C(=O)N(C)CC(=O)Nc1ccccc1C(F)(F)F)N1C(=O)c2ccccc2C1=O (configuration not stated) | 1.14% |
| Cc1ccsc1C(=O)N[C@@H](C)c1nnc2ccccn12 | 1.44% |
| COc1ccc(C2c3ccc(O)cc3Oc3ncn(CCCO)c(=N)c32)cc1OC (configuration not stated) | 90.6% (active) |
| CCCN(CCC)C(=O)C1c2ccccc2Oc2ccccc21 | 88.3% (active) |
| CCC(C)C1(C2CCCC2)NC(=O)NC1=O (configuration not stated) | 3.17% |
